This excerpt belongs to a sample that is enriched for hits.
Dicer inh – inhibitors of Dicer pre-microRNA processing, primary screen, biochemical, cat-ELCCA, chemiluminescence. cat-ELCCA pre-miR-21 Dicer processing; active compounds read high. z-score at 25 µM. hit rate 6% among 47,000; in the data active = z-score above about 3, passing the limit was not always enough;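 note: plate controls were vehicle for no effect and no enzyme for full effect; higher signal means more uncleaved substrate so more Dicer inhibition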
Numbers without * were called inactive.

SMILES	Dicer inh
CCOC(=O)C(NC(=O)Nc1ccccc1)(Nc1ccc(C)cc1)C(F)(F)F (centres undefined)	1.83
COC(=O)c1sc(Sc2cccs2)c2c1CC(C)(C)CC2=O	-2.25
O=C1NC(c2ccccc2)=N/C1=C/c1ccccc1	-0.81
O=C(OCc1ccccc1)C1=NNC2C(=O)N(c3ccccc3)C(=O)C12 (centres undefined)	-0.53
Cn1c(-c2ccc(Cl)cc2)cnc1NCc1ccc(F)cc1	2.57
S=C(NC1CCCCCCC1)N1CCN(c2ncnc3scc(-c4ccccc4)c23)CC1	-1.82
CN(C)/C=C(\C#N)S(=O)(=O)c1cccs1	-1.81
Cc1nc2c(=O)n(-c3ccc(F)cc3F)nc(C)c2s1	3.2*
Oc1ccccc1C=Nc1n[nH]c2ccccc12	3.49*
COc1ccc([N+](=O)[O-])c(OC)c1C(=O)Nc1ccccc1C(=O)NCC1CC1	0
O=C(c1cccnc1)N1CCN(C(=O)c2ccco2)CC1	4.65*
COC(=O)c1c(NC(=O)CCCC(=O)O)sc2c1CCC2	4.35*
O=C(Oc1c(-c2ccccc2)c(=O)n2c3c(cccc13)CCC2)c1cccs1	-1.03
COc1ccc(C2CC(=O)C3=C(C2)Nc2ccccc2NC3c2cccc3ccccc23)cc1OC (centres undefined)	5.38*
Cc1ccc(S(=O)(=O)Oc2c(Cl)cc(C(C)(C)C)cc2Br)cc1	-1.05
COc1ccc2[nH]c(C)c(CN3CCC(C)CC3)c(=O)c2c1	3.48*
CC(C)c1ccc(C2CC(=O)Oc3c2c(=O)n(C)c2ccccc32)cc1 (centres undefined)	0.25
N#C/C(=C\Nc1cc(C(F)(F)F)cc(C(F)(F)F)c1)S(=O)(=O)c1cccs1	-0.3
COc1ccc(C2SCCN2S(=O)(=O)c2ccc(C)cc2)cc1 (centres undefined)	-1.36
CC1(C)CC(=O)C2=C(C1)N(c1ccc(S(N)(=O)=O)cc1)C(N)=C(C#N)C2c1ccccc1Cl (centres undefined)	-0.26
CC(=O)c1nnn(-c2cccc(Cl)c2Cl)c1C	1.29
CNS(=O)(=O)c1ccc2c(c1)Cc1cc(S(=O)(=O)NC)ccc1-2	0.52
N#Cc1c2c(c(N3CCOCC3)n3c1nc1ccccc13)CCCC2	0.17
Cc1c(NC(=O)Nc2ccccc2)sc2nc(-c3ccc(Cl)cc3)nn12	-2.34
CN1CCN(C(c2ccccc2)c2ccccc2)CC1	0.13
SMILES	Dicer inh
CCOC(=O)C(NC(=O)c1cccc(C)c1)(Nc1ccc(C)cn1)C(F)(F)F (centres undefined)	-1.95
O=C(Nc1ccc(OCc2ccccc2)cc1)Nc1ccccc1Oc1ccccc1	-2.16
Fc1cc2[nH]c(=S)[nH]c2cc1Cl	4.18*
CC(O)c1nc2ccccc2n1CC(=O)N(c1ccccc1)C(C)C (centres undefined)	0.62
COc1ccc(C(C)=O)c(NC(C)=O)c1	-1.78
Clc1ccc(-c2nc(N3CCCCC3)c(Cl)c(N3CCCCC3)n2)cc1	-0.63
Clc1ccccc1N/N=C/Cc1nnnn1-c1ccccc1	0.48
CC(C)(C)c1ccc(-c2nc(NC(=O)CSc3nnc4ccccn34)ns2)cc1	3.05*
C#C[C@]1(OC(C)=O)CC[C@H]2[C@@H]3CCC4=CC(=NO)CC[C@@H]4[C@H]3CC[C@@]21CC	1.09
Cc1ccc(C(=O)n2nc(C)c(Sc3ncccn3)c2C)cc1	-0.27
COc1cc(C)c(Cl)cc1S(=O)(=O)n1ccnc1C(C)C	0.84
CC(C)(CO)NC(=O)C1CCCNC1=O (centres undefined)	0.51
Nc1ccc(-c2nc3ccc(C(=O)O)cc3s2)cc1	0.3
Cn1c2c(c3ccccc31)/C(=N/OC(=O)c1cccc(C(F)(F)F)c1)CCC2	-0.44
C#CCOc1ccc(C2C3=C(CCCC3=O)NC3=C2C(=O)CCC3)cc1	0.15
O=C(Nc1nc2ccccc2n1CCN1CCOCC1)C1CCCCC1	2.99
Cc1cc(C)c(Nc2ncc(-c3ccc4c(c3)OCCCO4)s2)c(C)c1	-1.53
CCOC(=O)/C(C#N)=C/Nc1ccc(O)cc1F	-0.61
O=C(O)COCC(=O)NCCN1CCNC1=O	0.67
NC(=O)C1CCN(C(=O)CSc2ncccn2)CC1	3.6*
COc1ccc2c(c1)CCc1sc(NC(=O)c3ccco3)nc1-2	3.09*
O=C(O)c1ccc(N2C(=O)c3cccnc3C2=O)cc1	4.45*
NS(=O)(=O)c1ccc(NC(=O)CCC(=O)O)cc1	3.44*
S=C(NC1CCCCC1)N1N=C2c3ccccc3CCC2C1c1cccs1 (centres undefined)	-2.84
Cc1cc(C)c(S(=O)(=O)N2CC(C)OC(C)C2)c(C)c1 (centres undefined)	0.01
SMILES	Dicer inh
Cc1c(Cc2ccccc2)c(-n2ccnc2C)n2c(nc3ccccc32)c1C#N	2.2
COc1ccc(C2c3c(oc4ccc(C)cc4c3=O)C(=O)N2c2nccs2)cc1OC (centres undefined)	2.48
COc1ccc2c(c1)C(C)CC(C)(C)N2C(=O)CSc1ncccn1 (centres undefined)	4.23*
Cc1c(C(=O)CSc2nccc(-c3cccs3)n2)sc2ccc(Cl)cc12	-0.9
CC(C)CCSc1nnc2[nH]c(=O)cc(N)n12	3.36*
Cc1ccc(C2CN=NC23C(=O)c2ccccc2OC3c2ccccc2)cc1 (centres undefined)	1.18
CCCCOCC1CC2(CC(C)(c3csc(N)n3)OC2=O)C(=O)O1 (centres undefined)	-0.37
COc1ccc(CNc2nc(-c3cccs3)c(C#N)c(=O)n2C)cc1	-0.9
